Data published in PubChem BioAssay (NCATS).
Results filed as inconclusive are left out. The source made the active and inactive calls. The call rests on the fitted dose curve; in most records, active means well fitted curve in the direction sought with a large enough effect; inconclusive means small, poorly fitted or top-dose-only effect, or another doubt; inactive means no such curve, though single readings can be large; an effect the other way counts as inactive or inconclusive.

How the values were obtained:
[1] = target: Calcium and integrin-binding protein 1 (Homo sapiens) (UniProt Q99828); experiment: Primary qHTS for Identification of Calcium Integrin Binding Protein 1 (CIB1) Competitor (AID 1508620);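 further: GST tagged CIB1 binding a fluorescein labelled alphaIIb integrin peptide tracer; top concentration of the series differs between compounds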
Procedure, shortened: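 CIB1-GST (1 uM final) and compound incubated 15 min at room temperature before adding FITC-alphaIIb peptide tracer (100 nM final). Competition for binding read by fluorescence polarization (ex 480, em 540) after another 15 min at room temperature.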

[2] = Primary qHTS for inhibitors of nuclear receptor binding SET domain protein 2 (NSD2) in an isogenic RCH-ACV NSD2 p.E1099K mutant (9B) (AID 1645876); further: nearly all actives have a fitted effect of over 70% in size
[3] = Primary qHTS for inhibitors of nuclear receptor binding SET domain protein 2 (NSD2) in an RCH-ACV wild type WT cells (2C) (AID 1645877); further: nearly all actives have a fitted effect of over 70% in size
On the % scale 0 is the no-effect control and ±100 the full control effect.

Chain of Calcium and integrin-binding protein 1 (Homo sapiens) (Q99828 whole entry, looked up): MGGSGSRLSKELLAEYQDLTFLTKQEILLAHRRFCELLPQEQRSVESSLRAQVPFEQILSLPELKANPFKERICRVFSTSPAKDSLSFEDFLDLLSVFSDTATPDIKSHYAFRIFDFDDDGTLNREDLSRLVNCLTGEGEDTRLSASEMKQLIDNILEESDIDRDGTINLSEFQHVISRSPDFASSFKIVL

OC[C@H]1O[C@@H](OCCc2ccccc2)[C@H](O[C@@H]2OC[C@@H](O)[C@H](O)[C@H]2O)[C@@H](O)[C@@H]1O
inactive: Potency [1] | Potency [2] | Potency [3]

CC1OC(OC2C(OC3C(O[C@H]4CC[C@@]5(C)C(CC[C@]6(C)C5CC=C5C7CC(C)(C)CC(O)[C@]7(C)CC[C@]56C)C4(C)C)OC(C(=O)O)C(O)C3O)OCC(O)C2O)C(O)C(O)C1O (stereo not given in full)
inactive: Potency [1] | outcome [2] inactive [at 9.23 µM] | activity change, negative = cell killing [3] 4.8% [at 9.23 µM]

C/C=C/C=C/C=C/C(=O)O[C@@H]1[C@@H](OC)C2=C(C(=O)N(C(CCC(=O)O)C(=O)O)C2)[C@@]2(C)CCCC(C)(C)[C@H]12 (stereo not given in full)
inactive: Potency [1] | Potency [2] | Potency [3]

CC(NC(=O)c1ccccc1N)C(=O)O (stereo not given)
inactive: Potency [1] | Potency [2] | Potency [3]

CC1=CC(=O)CC(C)(C)C1CO[C@@H]1O[C@H](CO)[C@@H](O)[C@H](O)[C@H]1O (stereo not given in full)
inactive: Potency [1] | Potency [2] | Potency [3]

COc1cc(O)c2c(c1Cl)CC(C)OC2=O (stereo not given)
inactive: Potency [1] | Potency [2] | Potency [3]

COC(=O)C1=COC(O[C@@H]2O[C@H](COC(=O)/C=C/c3ccc(O)cc3)[C@@H](O)[C@H](O)[C@H]2O)C2C(CO)=CCC12 (stereo not given in full)
inactive: Potency [1] | Potency [2] | Potency [3]

CC1(C)CC[C@]2(C(=O)O[C@@H]3O[C@H](CO)[C@@H](O)[C@H](O)[C@H]3O)CC[C@]3(C)C(=CCC4[C@@]5(C)CC[C@H](O[C@@H]6O[C@H](C(=O)O)[C@@H](O[C@@H]7O[C@H](CO)[C@@H](O)[C@H](O)[C@H]7O)[C@H](O)[C@H]6O)C(C)(C)C5CC[C@]43C)C2C1 (stereo not given in full)
inactive: Potency [1] | outcome [2] inactive [at 9.23 µM] | activity change, negative = cell killing [3] 2.22% [at 9.23 µM]

C=C[C@H]1[C@H](O[C@@H]2O[C@H](CO)[C@@H](O)[C@H](OC(=O)/C=C/c3ccc(O)c(OC)c3)[C@H]2O)OC=C2C(=O)OCC[C@]21O
inactive: Potency [1] | Potency [2] | Potency [3]

O=C(O)C[C@H]1CCC(=O)[C@@H]1C/C=C\CCO
inactive: Potency [1] | Potency [2] | Potency [3]

Cc1occc(=O)c1O[C@@H]1O[C@H](CO)[C@@H](O)[C@H](O)[C@H]1O
inactive: Potency [1] | Potency [2] | Potency [3]

C/C=C1/[C@H](O[C@@H]2O[C@H](CO)[C@@H](O)[C@H](O)[C@H]2O)OC=C(C(=O)OC)[C@H]1CC(=O)OCCc1ccc(O)c(O)c1
inactive: Potency [1] | Potency [2] | Potency [3]

C/C=C1/C[N+](C)([O-])C2Cc3c([nH]c4ccccc34)C(=O)CC1C2C(=O)OC (stereo not given)
inactive: Potency [1] | Potency [2] | Potency [3]

C/C=C(\C)C(=O)OCC1OC(OCC2OC(OC3(CO)OC(CO)C(O)C3O)C(O)C(O)C2O)C(O)C(O)C1O (stereo not given)
inactive: Potency [1] | Potency [2] | Potency [3]

C=C1CCC[C@]2(C)CC[C@@](O)(C(=C)C(=O)O)C[C@@H]12
inactive: Potency [1] | Potency [2] | Potency [3]
